Target: Focal adhesion kinase 1 (Homo sapiens) (UniProt Q05397)
Assay: PTK2 protein binding on printed compound slides – biochemical, small-molecule microarray, 635/667 nm fluorescence, BSA, DTT, primary screen (AID 1130);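 further: composite of spot emission at 667 nm and signal to noise over triplicate slides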
Conditions: 635 nm fluorescence, higher = more signal

Sequence of Focal adhesion kinase 1 (Homo sapiens) (Q05397 whole entry, looked up): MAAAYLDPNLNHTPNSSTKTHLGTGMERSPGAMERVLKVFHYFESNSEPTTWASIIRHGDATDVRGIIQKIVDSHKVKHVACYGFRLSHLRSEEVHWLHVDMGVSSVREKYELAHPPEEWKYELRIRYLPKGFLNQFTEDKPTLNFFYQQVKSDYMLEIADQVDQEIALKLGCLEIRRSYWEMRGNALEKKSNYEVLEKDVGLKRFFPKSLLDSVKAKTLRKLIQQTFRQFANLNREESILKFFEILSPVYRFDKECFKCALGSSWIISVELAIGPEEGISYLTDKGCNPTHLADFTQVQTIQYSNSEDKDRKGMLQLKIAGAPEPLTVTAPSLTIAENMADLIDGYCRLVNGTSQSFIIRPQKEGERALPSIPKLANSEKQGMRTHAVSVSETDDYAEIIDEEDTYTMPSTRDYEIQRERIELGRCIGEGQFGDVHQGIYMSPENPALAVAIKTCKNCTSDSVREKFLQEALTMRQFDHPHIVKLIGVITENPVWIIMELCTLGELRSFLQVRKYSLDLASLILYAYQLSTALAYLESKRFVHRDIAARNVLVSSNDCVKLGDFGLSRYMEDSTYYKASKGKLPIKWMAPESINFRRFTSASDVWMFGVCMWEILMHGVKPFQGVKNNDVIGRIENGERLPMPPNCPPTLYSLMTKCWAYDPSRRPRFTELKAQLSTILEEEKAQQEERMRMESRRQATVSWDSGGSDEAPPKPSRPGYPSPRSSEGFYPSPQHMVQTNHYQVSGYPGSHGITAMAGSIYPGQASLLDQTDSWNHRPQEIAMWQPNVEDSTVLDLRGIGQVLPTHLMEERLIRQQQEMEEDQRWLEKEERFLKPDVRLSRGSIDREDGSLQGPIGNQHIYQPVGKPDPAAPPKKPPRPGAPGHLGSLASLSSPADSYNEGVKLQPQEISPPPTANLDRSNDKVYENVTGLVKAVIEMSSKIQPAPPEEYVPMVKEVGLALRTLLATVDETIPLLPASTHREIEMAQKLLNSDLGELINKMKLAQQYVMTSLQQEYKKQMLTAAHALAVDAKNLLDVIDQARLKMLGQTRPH

| SMILES | composite z-score |
| --- | --- |
| CCN1C(=O)[C@@H]2[C@H]3C(=CC[C@@H]2C1=O)C1(OCCCO1)[C@H]1O[C@H]1[C@H]3O | 0.162 |
| CCOC(=O)[C@H](Cc1ccccc1)NC(=O)CCC1CC(OC(=O)NCCc2ccc(F)cc2)CC2(CCCC(COC(=O)NCCc3ccccc3OC)O2)O1 (stereo partly specified) | 0.165 |
| CCOC(=O)NN=C1C[C@@H](O)[C@@H](O)[C@@H]2[C@@H]3C(=O)N(c4cccc(Oc5ccccc5)c4)C(=O)[C@@H]3CC[C@H]12 | 0.0494 |
| CCCCC#C[C@@H]1C=C[C@H](Oc2ccc(C(=O)OC)cc2)[C@@H](COC(=O)OCC)O1 | -0.0377 |
| CCCNC(=O)OC[C@H]1O[C@H](CCON=C(C)CCN2CCc3nc(CC)c(CC)cc3C2)C=C[C@@H]1Oc1ccc(OC)cc1 | 0.512 |
| CCC1=NOC(CCC2CC(OC(=O)NCc3cccc4c3OCO4)CC3(CCCC(COC(=O)NCCc4ccccc4OC)O3)O2)C1 (stereo unspecified) | 0.494 |
| CO[C@@H]1COC(=O)CC=C[C@H](C)[C@H](OC)COC(=O)[C@H](C)NC(=O)CC=C[C@H]1C | -0.289 |
| C#CCCCON=C1C[C@@H](O)[C@@H](O)[C@@H]2[C@@H]3C(=O)N(C(C)(C)C)C(=O)[C@@H]3CC[C@H]12 | -0.0811 |
| CCOC(=O)[C@H](Cc1ccccc1)NC(=O)CCC1CC(OC(=O)NCc2ccc3c(c2)OCO3)CC2(CCCC(COC(=O)NCCC(C)C)O2)O1 (stereo partly specified) | 0.234 |
| COC(=O)CC=C[C@@H](C)[C@@H](C=NO[C@H](C)c1cn([C@H](CO)Cc2ccccc2)nn1)NS(=O)(=O)c1ccc(C)cc1 | 0.608 |
| CCN1C(=O)[C@H]2[C@H]3[C@H](O)[C@H](O)CC(=O)[C@@H]3CC[C@H]2C1=O | -0.049 |

From PubChem BioAssay
